Screening data deposited in PubChem BioAssay by Sanford-Burnham Center for Chemical Genomics.
The list is not random: actives were taken first. Their share in the collection is about 28%.
CYP2C19 activ – increases human CYP2C19 enzyme activity; recombinant CYP2C19, luciferin-H EGE luminescence; stronger effect = higher value; 0 = fully inhibited enzyme, 1 = untreated enzyme; activation factor at 5 µM; 96,000 tested, under 10 active; P33261; AID 1025;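 active means activation factor of at least 2 at 5 µM in the primary screen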;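 further: 0 = wells with 2.5 mM tranylcypromine and 1 = vehicle-only wells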
CYP2C19 inh – human CYP2C19 inhibition; P33261; hit rate 21% among 96,000; inhibition, % at 5 µM; AID 778; CYP2C19 Supersomes, luciferin-H EGE luminescence, 30 min;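 active means CYP2C19 inhibition above a set limit at 5 µM in the primary screen, cut at about 50% in these data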;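 further: plate controls were negative control wells for no effect and 2.5 mM tranylcypromine positive control for full effect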
CYP2C9 inh – blocks human cytochrome P450 2C9; hit rate 20% among 96,000; CYP2C9 Supersomes, luciferin-H conversion, luminescence; P11712; inhibition, % at 5 µM;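 active means blocking of liver enzyme CYP2C9 beyond about 50% at 5 µM, limit read from the data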
Target sequence (P11712 whole entry, looked up): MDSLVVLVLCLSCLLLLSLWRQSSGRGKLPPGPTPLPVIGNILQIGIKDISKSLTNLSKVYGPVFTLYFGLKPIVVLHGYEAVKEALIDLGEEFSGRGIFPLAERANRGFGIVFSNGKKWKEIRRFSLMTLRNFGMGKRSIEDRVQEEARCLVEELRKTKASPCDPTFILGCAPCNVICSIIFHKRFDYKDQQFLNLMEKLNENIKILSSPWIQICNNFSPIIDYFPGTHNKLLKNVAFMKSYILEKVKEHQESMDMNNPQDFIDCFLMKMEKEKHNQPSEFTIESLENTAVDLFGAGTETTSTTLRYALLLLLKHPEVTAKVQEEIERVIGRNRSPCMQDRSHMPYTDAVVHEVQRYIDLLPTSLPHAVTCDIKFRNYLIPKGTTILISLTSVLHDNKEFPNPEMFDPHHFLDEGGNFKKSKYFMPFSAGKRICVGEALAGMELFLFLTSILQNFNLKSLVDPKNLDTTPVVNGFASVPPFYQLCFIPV
CYP2C9 act – CYP2C9 (human) activation; P11712; recombinant CYP2C9, luciferin-H conversion, luminescence; stronger effect = higher value; factor 1 = untreated enzyme, 0 = blocked; activation factor at 5 µM; hit rate 1.4% among 96,000;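 active means activation factor of 2 or more for CYP2C9 at a 5 µM dose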;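 further: 0 = sulfaphenazole-blocked wells and 1 = vehicle-only wells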
PTK2B oligo ant – antagonists of human Pyk2 oligomerization; z-score (the deposit names both 25 µM and 10 µM); Q293 cells, Pyk2 FERM NanoBiT luminescence; stronger effect = lower value; hit rate 0.83% among 99,000; AID 1347419;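 active means Z-score of -3 or lower, scaled per plate to the spread of control and sample wells; inactive means z-score above -3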;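 further: negative z-score means lost luminescence so less FERM oligomerization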
An asterisk follows results filed as active; . = no result given; ! = not active in a repeat.

SMILES	CYP2C19 activ	CYP2C19 inh	CYP2C9 inh	CYP2C9 act	PTK2B oligo ant
CCOP(=S)(OCC)c1ccc(N(C)C)cc1	0.9	14	38	0.6	0.56
C(=NC12CN3CN(CN(C3)C1)C2)c1cccs1	1.2	-19	-9	1.1	0.97
CC12CN3CC(C)(CN(C1)C3c1cccs1)C2O (stereo not drawn)	0.4	58*	-8	1.1	0.7
O=c1[nH]c(=O)n(-c2cccc3ccccc23)c(O)c1C=NCCCn1ccnc1	0.8	22	75*	0.3	-1.1
CC(=O)OC1N=C(c2ccccc2)c2cc(C)ccc2NC1=O (stereo not drawn)	1	2	9	0.9	-1.4
CN1C(=O)N(C)C(=O)C2(Cc3ccccc3N3CCOCC32)C1=O (stereo not drawn)	0	98*	-2	1	0.59
COc1cc(OC)c(OC)cc1CNCCc1ccc(OC)c(OC)c1	1.1	-8	-3	1	-0.02
CC(=NCCN1CCOCC1)c1c(O)n(C2CCCCC2)c(=O)[nH]c1=O	0.9	10	21	0.8	-0.86
O=P(O)(O)/C=C(\Cl)c1ccccc1	1.2	-22	-18	1.2	2.1
CC(NC1CCCCC1)C(O)C12CC3CC(CC(C3)C1)C2 (stereo not drawn)	0.9	13	19	0.8	0.1
COc1ccc(CN2CCN(c3ccccc3F)CC2)cc1O	0.3	74*	8	0.9	0.25
CC(C(N)=O)N1CC(c2ccc(Cl)cc2)CC1=O (stereo not drawn)	0.7	34	6	0.9	-0.22
CN(C)c1ccc(N=Cc2c(O)n(CCC3=CCCCC3)c(=O)[nH]c2=O)cc1	0.9	13	32	0.7	-3.4*
COc1ccc2c(c1OC)C(=O)OC2c1c(O)n(C2CCCCC2)c(=O)[nH]c1=O (stereo not drawn)	0.9	6	69*	0.3	0
O=C1C2CCN(CC2)[C@@H]1Cc1ccc2ccccc2c1O	0.8	22	-35	1.4	0.75
COc1ccc(CCNCc2ccccc2F)cc1OC	.	.	.	.	0.25
CC1=CC(=O)NP(=O)(Oc2ccc3ccccc3c2)N1 (stereo not drawn)	1	-3	-3	1	-0.74
CCOc1cccc(C2NCc3ccccc3-n3cccc32)c1O (stereo not drawn)	0.6	38	26	0.7	0.28
Oc1ccc(Cl)cc1CN1CCN(Cc2ccccc2)CC1	0.1	90*	56*	0.4	-0.5
O=C(COc1ccc(Br)cc1)N1CCN(Cc2ccncc2)CC1	0.2	83*	63*	0.4	0.57
Oc1ccc(/C=N/NP(=S)(c2ccccc2)c2ccccc2)cc1	0.2	79*	86*	0.1	-0.39
CN(C)C1(c2nnnn2-c2ccc(Cl)cc2)CCCCC1	0.1	93*	43	0.6	.
CCC(=NCc1ccco1)c1c(O)[nH]c(=O)[nH]c1=O	0.9	10	41	0.6	0.24
CC(Cc1ccccc1Sc1ccccc1O)N(C)C (stereo not drawn)	0.4	61*	21	0.8	0.1
CC(C)C/C(=N/O)c1c[nH]c2ccccc12	0.2	77*	59*	0.4	-0.37
SMILES	CYP2C19 activ	CYP2C19 inh	CYP2C9 inh	CYP2C9 act	PTK2B oligo ant
O=c1[nH]c2ccccc2c(=O)n1-c1cccc(Cl)c1	0.7	34	2	1	0.23
Cc1ccc(O)c(CN2CCN(c3ccccc3)CC2)c1	0.1	93*	72*	0.3	-0.06
COc1cccc(CN2CCCCC2c2cccnc2)c1 (stereo not drawn)	0.6	38	18	0.8	-0.07
FC(F)(F)c1ccccc1CN1CCN(Cc2ccccc2)CC1	0.3	69*	12	0.9	0.25
COc1ccc(CCN(C)Cc2ccncc2)cc1OC	0.2	82*	67*	0.3	1.2
Cc1cc(O)c(CN2CCN(c3ccccc3)CC2)cc1C	0.6	38	20	0.8	1.7
O=c1[nH]c(=O)n(Cc2ccc(F)cc2)c(O)c1C=NCCCn1ccnc1	0.7	33	86*	0.1	0.19
Cc1cccc(N2CCc3c2nc2ccccc2c3N)c1	0.7	77*!	65*!	0.9	0.56
CN(C)C1(c2nnnn2CCOC(=O)Nc2ccc(Cl)cc2)CCCCC1	0	100*	87*	0.1	0.41
CCOP(=O)(C#CC(C)(C)C)C(O)(c1ccccc1)C(F)(F)F (stereo not drawn)	1.2	-24	-29	1.3	-0.22
CCC(=NCc1ccc2c(c1)OCO2)c1c(O)n(C2CCCCC2)c(=O)[nH]c1=O	0	99*	100*	0	-3
COc1ccc(OC)c(CN2CCN(C(=O)COc3cccc(C)c3)CC2)c1	0.4	62*	40	0.6	1.2
c1cncc(CNC2=NCCCCC2)c1	1	-4	-13	1.1	0.24
COc1ccc(-n2c(O)c(C(C)=NCc3ccco3)c(=O)[nH]c2=O)cc1	0.9	15	13	0.9	0.49
COc1ccc(CN2CCN(C(=O)COc3cccc(C)c3)CC2)c(OC)c1	0.9	12	-3	1	1.7
Cn1cccc1CN1CCN(C(=O)COc2ccccc2)CC1	0.9	7	1	1	-1.1
O=c1[nH]c(=O)n(CCc2ccccc2)c(O)c1C=NCCCn1ccnc1	0.5	50*	73*	0.3	2.1
CCCCn1c(O)c(C(C)=Nc2c(C)n(C)n(-c3ccccc3)c2=O)c(=O)[nH]c1=O	1	4	36	0.6	-0.13
COc1ccccc1CN1CCN(C(=O)COc2cccc(C)c2)CC1	1	3	8	0.9	0.06
